# Assay results taken from PubChem BioAssay.
# Unmarked numbers belong to inactive results. The list shows a part of the results. Active and inactive are the calls of the source.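 Rule for the calls, unless noted: active = inhibition above the hit cutoff set in the earlier primary screen (cut at about 27% in these data); inactive = the rest.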
# How the values were obtained:
# [1] = molecular target: Nuclear receptor coactivator 3 (Homo sapiens) (UniProt Q9Y6Q9); assay: NCOA3 GAL4-fusion reporter inhibition – cell-based, luminescence, quadruplicate, confirmation (AID 588792;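 active = mean inhibition over 43.08%, the solvent-only control mean plus 3 SD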); conditions: HEK293 GAL4-SRC3 luciferase reporter, at 3.6 µM, stronger effect = higher value
# Sequence of Nuclear receptor coactivator 3 (Homo sapiens) (Q9Y6Q9 whole entry, looked up, the tested form may be a part): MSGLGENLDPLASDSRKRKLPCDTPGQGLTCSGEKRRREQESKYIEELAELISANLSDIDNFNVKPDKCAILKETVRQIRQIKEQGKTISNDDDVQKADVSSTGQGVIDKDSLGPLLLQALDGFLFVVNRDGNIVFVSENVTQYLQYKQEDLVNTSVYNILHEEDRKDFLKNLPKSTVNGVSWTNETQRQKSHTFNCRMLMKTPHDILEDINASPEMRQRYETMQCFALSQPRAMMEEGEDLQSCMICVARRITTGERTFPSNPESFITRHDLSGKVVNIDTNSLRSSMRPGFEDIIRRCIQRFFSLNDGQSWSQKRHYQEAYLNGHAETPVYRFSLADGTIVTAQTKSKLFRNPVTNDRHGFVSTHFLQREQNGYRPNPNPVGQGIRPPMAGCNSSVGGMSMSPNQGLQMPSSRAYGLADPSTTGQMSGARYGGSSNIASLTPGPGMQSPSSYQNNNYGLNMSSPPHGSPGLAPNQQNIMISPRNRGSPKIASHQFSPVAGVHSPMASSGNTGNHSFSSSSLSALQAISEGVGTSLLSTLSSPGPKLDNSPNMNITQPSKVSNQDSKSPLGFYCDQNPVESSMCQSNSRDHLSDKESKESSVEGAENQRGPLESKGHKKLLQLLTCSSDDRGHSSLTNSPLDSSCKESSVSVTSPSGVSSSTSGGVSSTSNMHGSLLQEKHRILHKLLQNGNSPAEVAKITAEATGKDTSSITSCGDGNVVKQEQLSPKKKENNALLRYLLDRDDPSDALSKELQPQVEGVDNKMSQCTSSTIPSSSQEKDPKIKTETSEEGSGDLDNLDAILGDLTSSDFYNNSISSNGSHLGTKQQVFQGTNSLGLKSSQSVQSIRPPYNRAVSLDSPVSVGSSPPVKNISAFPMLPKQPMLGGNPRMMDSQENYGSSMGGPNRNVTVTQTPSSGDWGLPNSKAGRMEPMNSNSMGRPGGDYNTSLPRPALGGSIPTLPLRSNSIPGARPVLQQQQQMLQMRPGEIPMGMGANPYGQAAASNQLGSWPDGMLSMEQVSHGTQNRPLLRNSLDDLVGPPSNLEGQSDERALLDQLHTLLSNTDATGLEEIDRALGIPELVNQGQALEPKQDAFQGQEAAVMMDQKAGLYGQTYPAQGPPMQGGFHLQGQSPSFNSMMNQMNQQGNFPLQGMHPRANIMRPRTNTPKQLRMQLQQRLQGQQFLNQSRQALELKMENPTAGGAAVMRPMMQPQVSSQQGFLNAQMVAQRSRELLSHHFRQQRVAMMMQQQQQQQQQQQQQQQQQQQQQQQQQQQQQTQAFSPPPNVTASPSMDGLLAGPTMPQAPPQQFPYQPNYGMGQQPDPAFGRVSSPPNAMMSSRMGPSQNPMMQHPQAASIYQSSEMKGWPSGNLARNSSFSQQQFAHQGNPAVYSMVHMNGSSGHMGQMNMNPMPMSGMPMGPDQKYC
# [2] = test system: transactivating tegument protein VP16 (Human herpesvirus 1), Gal4-VP16 luciferase reporter; assay: repression of VP16-driven luciferase reporter – cell-based, luminescence, high throughput, counter-screen for SRC3 inhibitor project (AID 588794; in the data active = inhibition above about 30%); conditions: mammalian cells, at 3.6 µM, stronger effect = higher value
# [3] = molecular target: Protein phosphatase methylesterase 1 (Homo sapiens) (UniProt Q9Y570); assay: human PME-1 methylesterase inhibition confirmation – biochemical, fluorescence polarization, FP-Rh probe, triplicate (AID 2171); conditions: recombinant PME-1, FP-Rh probe fluorescence polarization; at 5.9 µM; stronger effect = higher value
# Sequence of Protein phosphatase methylesterase 1 (Homo sapiens) (Q9Y570 whole entry, looked up): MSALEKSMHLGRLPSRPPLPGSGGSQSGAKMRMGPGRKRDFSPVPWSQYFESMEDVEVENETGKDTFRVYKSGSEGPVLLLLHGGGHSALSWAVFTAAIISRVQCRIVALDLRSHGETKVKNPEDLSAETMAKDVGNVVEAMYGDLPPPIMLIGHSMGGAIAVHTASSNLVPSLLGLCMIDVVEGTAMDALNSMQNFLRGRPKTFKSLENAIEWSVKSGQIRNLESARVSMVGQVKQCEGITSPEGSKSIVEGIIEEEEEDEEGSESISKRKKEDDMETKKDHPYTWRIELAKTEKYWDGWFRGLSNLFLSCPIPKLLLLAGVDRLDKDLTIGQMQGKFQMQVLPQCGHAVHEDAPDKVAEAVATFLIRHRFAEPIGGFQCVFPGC
# [4] = StAR promoter reporter inhibitors, counter-screen for LRH-1 inverse agonist project, cell-based, luminescence, high throughput (AID 651611; in the data active = inhibition above about 28%); conditions: StAR promoter luciferase reporter counterscreen, at 3.6 µM, stronger effect = higher value
# [5] = molecular target: Nuclear receptor subfamily 5 group A member 2 (Homo sapiens) (UniProt O00482); assay: NR5A2 activity suppression in reporter cells – cell-based, luminescence, confirmation (AID 651613; in the data active = inhibition above about 42%); conditions: cell-based LRH-1 luciferase reporter, inverse agonism; at 3.6 µM; stronger effect = higher value
# [6] = molecular target: Steroidogenic factor 1 (Homo sapiens) (UniProt Q13285); assay: inverse agonism at SF1 nuclear receptor – cell-based, luminescence, high throughput, counter-screen for LRH-1 inverse agonist project (AID 651614; in the data active = inhibition above about 44%); conditions: cell-based SF1 luciferase reporter, at 3.6 µM, stronger effect = higher value
# Sequence of Steroidogenic factor 1 (Homo sapiens) (Q13285 whole entry, looked up, the tested form may be a part): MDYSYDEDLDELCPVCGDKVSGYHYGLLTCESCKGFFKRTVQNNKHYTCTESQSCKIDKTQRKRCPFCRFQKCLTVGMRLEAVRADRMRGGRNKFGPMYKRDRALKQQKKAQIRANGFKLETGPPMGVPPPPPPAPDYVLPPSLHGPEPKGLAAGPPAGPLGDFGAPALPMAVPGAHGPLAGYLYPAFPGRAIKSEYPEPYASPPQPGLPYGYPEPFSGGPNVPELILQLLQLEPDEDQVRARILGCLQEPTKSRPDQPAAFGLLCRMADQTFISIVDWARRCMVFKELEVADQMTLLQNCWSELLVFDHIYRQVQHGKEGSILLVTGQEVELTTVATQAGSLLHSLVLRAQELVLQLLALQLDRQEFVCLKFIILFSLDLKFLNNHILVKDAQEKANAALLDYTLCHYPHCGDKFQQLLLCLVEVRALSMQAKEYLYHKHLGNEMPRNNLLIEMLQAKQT
# [7] = compounds suppressing VP16-driven luciferase signal – cell-based, luminescence, high throughput, counter-screen for LRH-1 inverse agonist project (AID 651615; in the data active = inhibition above about 33%); conditions: Gal4-VP16 luciferase reporter cells, at 3.6 µM, stronger effect = higher value
# [8] = test system: transactivating tegument protein VP16 (Human herpesvirus 1); assay: compounds suppressing VP16-driven luciferase signal – cell-based, luminescence, single concentration, counter-screen for SRC2 inhibitor project (AID 652007; in the data active = inhibition above about 36%); conditions: cell-based VP16 transactivation luciferase reporter, at 8.9 µM, stronger effect = higher value
# [9] = molecular target: Nuclear receptor coactivator 2 (Homo sapiens) (UniProt Q15596); assay: inhibition of GAL4-SRC2 driven luciferase expression – cell-based, luminescence, HEK293, triplicate, confirmation (AID 652008;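 active = mean inhibition above 46.5%, the solvent-only control mean plus 3 SD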); conditions: HEK293 GAL4-SRC2 luciferase reporter, at 8.9 µM, stronger effect = higher value
# [10] = molecular target: Nuclear receptor coactivator 1 (Homo sapiens) (UniProt Q15788); assay: NCOA1 GAL4-fusion reporter inhibition – cell-based, luminescence, quadruplicate, confirmation (AID 588820;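 active = mean inhibition above 46.68%, the untreated control wells mean plus 3 SD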); conditions: HEK293 GAL4-SRC1 luciferase reporter, at 3.6 µM, stronger effect = higher value
# Sequence of Nuclear receptor coactivator 1 (Homo sapiens) (Q15788 whole entry, looked up, the tested form may be a part): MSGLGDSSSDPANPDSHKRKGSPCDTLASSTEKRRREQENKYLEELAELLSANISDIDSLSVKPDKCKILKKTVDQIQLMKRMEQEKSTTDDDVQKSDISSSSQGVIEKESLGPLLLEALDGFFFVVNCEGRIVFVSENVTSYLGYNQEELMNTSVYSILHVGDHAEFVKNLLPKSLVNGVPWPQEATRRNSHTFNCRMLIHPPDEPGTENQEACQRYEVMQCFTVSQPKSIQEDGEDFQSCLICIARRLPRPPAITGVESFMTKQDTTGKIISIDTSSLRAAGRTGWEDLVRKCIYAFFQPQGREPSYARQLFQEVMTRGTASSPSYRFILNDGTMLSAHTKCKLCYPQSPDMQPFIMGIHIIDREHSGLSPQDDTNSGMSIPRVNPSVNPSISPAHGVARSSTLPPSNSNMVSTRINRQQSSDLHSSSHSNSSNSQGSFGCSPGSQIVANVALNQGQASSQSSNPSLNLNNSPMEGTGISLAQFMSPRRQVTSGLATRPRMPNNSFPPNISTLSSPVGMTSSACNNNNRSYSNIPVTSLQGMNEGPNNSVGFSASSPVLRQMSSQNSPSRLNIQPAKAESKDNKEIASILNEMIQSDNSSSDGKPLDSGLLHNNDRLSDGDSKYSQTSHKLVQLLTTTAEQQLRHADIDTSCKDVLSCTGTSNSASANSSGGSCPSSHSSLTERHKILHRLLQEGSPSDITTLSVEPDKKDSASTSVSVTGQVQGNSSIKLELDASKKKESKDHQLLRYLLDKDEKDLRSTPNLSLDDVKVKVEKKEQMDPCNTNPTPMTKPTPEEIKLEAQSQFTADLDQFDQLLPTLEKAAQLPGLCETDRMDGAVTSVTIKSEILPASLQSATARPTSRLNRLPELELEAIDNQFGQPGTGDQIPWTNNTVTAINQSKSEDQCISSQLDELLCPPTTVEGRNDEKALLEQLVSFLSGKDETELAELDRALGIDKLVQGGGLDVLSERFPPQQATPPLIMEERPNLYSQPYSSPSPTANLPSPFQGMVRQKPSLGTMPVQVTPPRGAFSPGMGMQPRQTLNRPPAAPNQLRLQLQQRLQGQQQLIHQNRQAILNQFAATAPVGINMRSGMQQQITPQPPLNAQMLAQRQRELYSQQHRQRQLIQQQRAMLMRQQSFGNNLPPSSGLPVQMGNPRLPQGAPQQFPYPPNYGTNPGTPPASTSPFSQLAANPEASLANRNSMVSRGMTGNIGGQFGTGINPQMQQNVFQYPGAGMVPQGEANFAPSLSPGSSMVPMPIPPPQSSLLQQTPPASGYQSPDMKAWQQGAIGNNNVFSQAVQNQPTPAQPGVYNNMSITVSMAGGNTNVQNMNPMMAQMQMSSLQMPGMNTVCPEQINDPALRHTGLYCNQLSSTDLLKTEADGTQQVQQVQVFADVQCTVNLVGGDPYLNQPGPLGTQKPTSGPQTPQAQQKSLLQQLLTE
# [11] = repression of VP16-driven luciferase reporter – cell-based, luminescence, high throughput, counter-screen for SRC1 inhibitor project (AID 588824; in the data active = inhibition above about 25%); conditions: cell-based VP16 transactivation luciferase luminescence; at 3.6 µM; stronger effect = higher value
# [12] = molecular target: Protein-arginine deiminase type-4 (Homo sapiens) (UniProt Q9UM07); assay: protein arginine deiminase 4 blockade, retest – biochemical, fluorescence polarization, confirmation (AID 488796;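 active = mean inhibition across replicates above the hit cutoff set by the earlier primary screen, cut at about 15% in these data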); conditions: recombinant PAD4, RCA probe fluorescence polarization; at 6.36 µM; stronger effect = higher value
# Sequence of Protein-arginine deiminase type-4 (Homo sapiens) (Q9UM07 whole entry, looked up): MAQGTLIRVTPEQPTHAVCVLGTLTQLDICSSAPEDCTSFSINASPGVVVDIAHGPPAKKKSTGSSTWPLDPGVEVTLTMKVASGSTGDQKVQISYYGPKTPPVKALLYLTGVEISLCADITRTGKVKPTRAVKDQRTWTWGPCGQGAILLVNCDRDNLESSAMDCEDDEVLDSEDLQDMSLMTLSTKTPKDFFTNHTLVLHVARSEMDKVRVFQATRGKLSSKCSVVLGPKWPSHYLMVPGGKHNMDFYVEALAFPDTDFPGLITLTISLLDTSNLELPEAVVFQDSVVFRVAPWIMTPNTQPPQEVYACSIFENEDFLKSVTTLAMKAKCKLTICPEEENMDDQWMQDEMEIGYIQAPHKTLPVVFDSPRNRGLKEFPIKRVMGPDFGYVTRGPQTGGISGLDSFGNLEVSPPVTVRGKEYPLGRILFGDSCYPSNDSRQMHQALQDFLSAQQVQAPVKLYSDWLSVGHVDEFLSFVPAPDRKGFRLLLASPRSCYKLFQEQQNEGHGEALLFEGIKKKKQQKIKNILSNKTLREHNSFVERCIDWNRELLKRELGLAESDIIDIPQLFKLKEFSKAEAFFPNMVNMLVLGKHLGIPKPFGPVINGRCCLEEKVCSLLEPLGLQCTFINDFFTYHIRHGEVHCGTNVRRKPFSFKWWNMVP
# [13] = molecular target: Platelet-activating factor acetylhydrolase (Homo sapiens) (UniProt Q13093); assay: inhibition of plasma PAF acetylhydrolase – biochemical, fluorescence polarization, human, confirmation (AID 463230;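 active = mean inhibition of the triplicate above the hit cutoff set for the earlier primary screen, cut at about 25% in these data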); conditions: recombinant pPAFAH, FP-Rh probe fluorescence polarization; at 3.39 µM; stronger effect = higher value
# Sequence of Platelet-activating factor acetylhydrolase (Homo sapiens) (Q13093 whole entry, looked up): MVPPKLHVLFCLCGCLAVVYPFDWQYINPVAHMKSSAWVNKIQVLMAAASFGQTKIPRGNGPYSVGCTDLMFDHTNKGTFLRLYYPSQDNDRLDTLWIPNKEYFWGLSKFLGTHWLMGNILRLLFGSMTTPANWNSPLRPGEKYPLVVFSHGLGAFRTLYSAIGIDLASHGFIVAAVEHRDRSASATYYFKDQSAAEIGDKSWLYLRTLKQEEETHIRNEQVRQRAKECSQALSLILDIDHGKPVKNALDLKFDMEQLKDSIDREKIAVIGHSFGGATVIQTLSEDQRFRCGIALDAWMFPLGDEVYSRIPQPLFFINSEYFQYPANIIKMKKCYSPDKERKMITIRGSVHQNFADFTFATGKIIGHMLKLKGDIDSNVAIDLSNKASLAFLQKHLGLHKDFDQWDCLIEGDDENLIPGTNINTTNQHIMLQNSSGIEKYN
# [14] = reduced OD of T4-infected AddAB+ E. coli – absorbance, E. coli V3065, T4 phage, triplicate, AddAB inhibitor project, confirmation (AID 488942;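 active = mean inhibition above a set limit taken from the earlier primary screen, cut at about 13% in these data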); conditions: E. coli V3065 expressing H. pylori AddAB, at 11.9 µM, stronger effect = higher value
# [15] = reduced OD of phage-infected RecBCD+ V66 E. coli – absorbance, mutant T4 phage, counter-screen for AddAB inhibitor project (AID 488955;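 active = mean inhibition above the mean of solvent-only control wells plus 3 SD, cut at about 4% in these data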); conditions: OD growth, at 11.9 µM, stronger effect = higher value
# [16] = bacterial growth inhibitors – absorbance, counter-screen for AddAB inhibitor project, confirmation (AID 488956; in the data active = inhibition above about 25%); conditions: bacterial viability, absorbance (AddAB counterscreen); at 11.9 µM; stronger effect = higher value
# [17] = reduced OD of V66 E. coli with T4 gene 2 phage – absorbance, RecBCD inhibitor project, confirmation (AID 651982;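 active = mean inhibition over triplicates exceeding the hit threshold derived in the original primary screen, cut at about 11% in these data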); conditions: E. coli V66 + T4 2- phage, growth OD; at 11.9 µM; stronger effect = higher value
# [18] = bacterial growth inhibition – absorbance, high throughput, counter-screen for RecBCD inhibitor project (AID 651983; in the data active = inhibition above about 20%); conditions: E. coli viability, absorbance (OD) growth; at 11.9 µM; stronger effect = higher value
# [19] = reduced optical density, T4-challenged addAB+ bacteria – absorbance, E. coli V3065, T4 phage, counter-screen for RecBCD inhibitor project, confirmation (AID 651984;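 active = mean inhibition above the solvent-only control wells' mean plus 3 SD, cut at about 22% in these data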); conditions: E. coli expressing H. pylori AddAB + T4 phage, OD growth; at 11.9 µM; stronger effect = higher value
# [20] = molecular target: Glutathione S-transferase omega-1 (Homo sapiens) (UniProt P78417); assay: recombinant GSTO1 blockers, retest – biochemical, fluorescence polarization, triplicate, counter-screen for RBBP9 inhibitor project, confirmation (AID 2176;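 active = inhibition above the primary screen's cutoff, its mean inhibition plus 3 SD, cut at about 35% in these data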); conditions: recombinant GSTO1, probe fluorescence polarization; at 5.96 µM; stronger effect = higher value
# Sequence of Glutathione S-transferase omega-1 (Homo sapiens) (P78417 whole entry, looked up): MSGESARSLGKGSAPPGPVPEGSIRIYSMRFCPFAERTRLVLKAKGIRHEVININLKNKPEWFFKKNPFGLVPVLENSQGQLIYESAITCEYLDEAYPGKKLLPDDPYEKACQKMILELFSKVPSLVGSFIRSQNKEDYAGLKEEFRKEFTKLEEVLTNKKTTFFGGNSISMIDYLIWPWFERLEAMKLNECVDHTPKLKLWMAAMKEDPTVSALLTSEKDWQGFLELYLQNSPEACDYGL
compound,measurement,setting,value
COc1ccc(-n2nnnc2C(c2cccc3ccccc23)N2CCC(n3c(=O)[nH]c4ccccc43)CC2)cc1 (configuration not stated),inhibition,[1],-24.1%
same,inhibition,[2],4.21%
Cc1nc2c(=O)n(C)c(=O)nc-2n(C)n1,inhibition,[3],33% (active)
same,inhibition,[4],78.3% (active)
same,inhibition,[5],94.5% (active)
same,inhibition,[6],83.4% (active)
same,inhibition,[7],90.8% (active)
same,inhibition,[8],62.6% (active)
same,inhibition,[9],77.8% (active)
CNc1ccc2nc3ccccc3[n+](C)c2c1,inhibition,[3],61.7% (active)
same,inhibition,[10],-4.23%
same,inhibition,[11],3.25%
Oc1c(Br)c(Br)c(Br)c(Br)c1Br,inhibition,[3],84.2% (active)
CCCNC(=O)N1[C@H]2CC[C@@H]1C(C(=O)OC)=C(c1ccc(OC(F)(F)F)cc1)C2,inhibition,[1],14.2%
same,inhibition,[2],-7.81%
Cc1cc(Br)c(NC(=O)CN2CC=C(c3ccccc3)CC2)c(Br)c1,inhibition,[3],44.9% (active)
C[n+]1c2ccccc2nc2ccc(NCCO)cc21,inhibition,[3],35% (active)
O=C1C(=O)c2ccccc2-c2ccccc21,inhibition,[3],42.8% (active)
same,inhibition,[1],97.1% (active)
same,inhibition,[2],95.2% (active)
same,inhibition,[10],95.1% (active)
same,inhibition,[11],93.5% (active)
same,inhibition,[8],96.5% (active)
same,inhibition,[9],98.8% (active)
Nc1c(C(=O)NCc2ccco2)c2nc3ccccc3nc2n1CCN1CCOCC1,inhibition,[3],7.2%
COc1ccccc1C1=NCc2nnc(CSC)n2-c2ccc(Cl)cc21,inhibition,[12],12.9%
Cc1ccccc1NP(=O)(Oc1ccccc1F)Oc1ccccc1F,inhibition,[3],43.5% (active)
O=c1c2ccccc2nc(/C=C/c2ccc(O)c(O)c2)n1-c1ccccc1,inhibition,[3],-7.92%
CN1/C(=C\C=C\C2=[N+](C)c3ccc4ccccc4c3C2(C)C)C(C)(C)c2ccccc21,inhibition,[3],79.1% (active)
O=C1CC(=O)N(Cc2ccccc2)C(=O)N1CCCCCCN1C(=O)CC(=O)N(Cc2ccccc2)C1=O,inhibition,[13],4.95%
N#Cc1ccccc1Cn1cc(C(=O)C2CC2)c2ccccc21,inhibition,[3],66.3% (active)
Cc1oc(-c2ccccc2)nc1CN1C(=O)CN=C(c2ccccc2)c2ccccc21,inhibition,[3],66.1% (active)
NP(=O)(OCC(F)(F)F)Oc1ccc(Cl)cc1 (configuration not stated),inhibition,[3],30.6% (active)
Cc1ccc(S(=O)(=O)N2CCCCC2)cc1NC(=O)CN1CC=C(c2ccccc2)CC1,inhibition,[3],85.5% (active)
NCCc1ccc(S(=O)(=O)F)cc1,inhibition,[13],71.9% (active)
O=[N+]([O-])c1cnc2ccc3ccccc3c2c1,inhibition,[14],103% (active)
same,inhibition,[15],21.8% (active)
same,inhibition,[16],63.5% (active)
same,inhibition,[17],18.2% (active)
same,inhibition,[18],20.3% (active)
same,inhibition,[19],76.8% (active)
CCNc1nc2[nH]c(=O)c3c(c2s1)OC(N)=C(C#N)C3c1cccs1 (configuration not stated),inhibition,[20],7.87%
